Screening results from PubChem BioAssay.
Most compounds without a hit are left out; they make up all but 6.5% or so of the library.
HepG2 viability: kills HepG2 cells in TGF-b inhibitor counter-screen. 410,000 compounds, 0.76% hits. HepG2 CAGA-GFP viability, ATP luminescence, 18 h. Potency, µM (highest dose often 46.1 µM), usual class: cytotoxic
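CellTiter-Glo luminescence gave cytotoxicity after 18 hours at 37 degrees C. The cells were HepG2 CAGA-GFP in 1% FBS DMEM, stimulated with 500 pg/mL TGF-beta after compound addition. %Activity was normalised to no-cell wells (complete cell-killing) and DMSO (no toxicity), and curves were fitted and classified.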
TGFb SMAD3 inh: TGF-b pathway inhibition | HepG2 CAGA-GFP TGF-b/SMAD3 reporter, GFP fluorescence, 18 h; TGF-beta stimulated, 500 pg/mL final | Potency, µM (titrated, usually from 46.1 µM), usual class: inhibitors | 410,000 compounds, 1.2% hits | AID 588855; also: nearly all actives have a fitted effect of over 65% in size
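Per well, imaged GFP fluorescence of HEPG2 CAGA-GFP cells gives the signal; cells get compound, then TGF-beta (500 pg/mL final), 18 h at 37 degrees C; %Activity versus -TGF-beta and +DMSO controls.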
HT1080NT lethal: kills 2HG-producing HT-1080-NT fibrosarcoma cells | 360,000 compounds, 1.6% hits | Potency, µM (doses to about 46.1 µM), actives largely listed as cytotoxic | AID 686970 | HT-1080-NT fibrosarcoma viability, CellTiter-Glo ATP luminescence, 48 h;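 also: NT is the 2HG producing partner of a matched IDH1 knockdown line; nearly all actives have a fitted effect of over 55% in size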
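Luminescent CellTiter-Glo readout after 48 hours of compound exposure at 37 degrees C defined viability of HT-1080-NT cells. Activity was normalized to DMSO wells and cell-free media wells; concentration-response curves were fitted and assigned curve classes.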
Giardia killer: kills Giardia lamblia; Giardia lamblia trophozoite viability; activity change, % at 7.66 µM, hits read low; 340,000 compounds, 0.15% hits; AID 540267; in the data active = activity change below about -80%; inconclusive = between about -30% and that limit;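 also: parasites exposed to compound for two days anaerobically before the ATP read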
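Luminescence from cellular ATP indicates surviving trophozoites (100 cells/well) following 48 hrs anaerobic compound treatment at 37 deg C; signal develops 15-30 min at room temperature.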
HT1080 IDH1KD tx: toxicity to HT-1080 IDH1 knockdown cells (counter line); AID 686971; 360,000 compounds, 2% hits; HT-1080 IDH1 knockdown viability, ATP luminescence, 48 h; Potency, µM (highest dose often 46.1 µM), actives largely listed as cytotoxic
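After a 2 h attachment period, IDH1KD HT-1080 cells took pin-transferred compound for 48 h at 37 °C; ATP-based luminescence after 10 min room-temperature reagent incubation reported viability.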
IL1B secr inh: blocks inflammasome-driven IL-1 beta release | THP-1 LPS/ATP IL-1B secretion, AlphaLISA, 16 h; hits give low values | activity change, % at 57.5 µM | 360,000 compounds, 4.7% hits | AID 743279; in the data active = activity change below about -50%; inconclusive = mostly about -30% to -49%
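THP-1 cells pretreated 1 hr with compounds (up to 57.5 uM final), then stimulated with LPS (250 ng/mL final) plus ATP (1.25 mM final); secreted IL-1B measured by AlphaLISA after 16 hr, decreased signal indicating inhibition.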
Of the large screens only hits and unclear results are named; the others gave an inactive call. Unless noted, calls follow the shape of the dose curve; as a rule, active = well fitted curve in the direction sought with a large enough effect; inconclusive = small, poorly fitted or top-dose-only effect, or another doubt; inactive = no such curve, though single readings can be large; an effect the other way counts as inactive or inconclusive.

O=C(CCc1nc(-c2ccccc2Cl)no1)NCC1CCCO1 (stereo not drawn)	none
CC(=O)Nc1ccc(C(=O)c2ccccc2)cc1	none
COc1ccc(N2CC(C(=O)Nc3ccccc3N3CCCC3)CC2=O)c(OC)c1 (stereo not drawn)	TGFb SMAD3 inh inconclusive, HT1080NT lethal inconclusive, HT1080 IDH1KD tx 23µM
Cc1ccc(C(C(=O)NC2CCCC2)N(C(=O)Cc2cccs2)c2cccc(C)c2C)o1 (stereo not drawn)	none
O=C(c1cc(-c2ccncc2)nc2ccc(Cl)cc12)N1CCN(Cc2ccc3c(c2)OCO3)CC1	IL1B secr inh -83
Cc1nc(N2CCOCC2)c2cc(-c3ccccc3)sc2n1	IL1B secr inh inconclusive
CC(=O)Nc1ccc(NC(=O)c2ccc(-c3ccnn3C)c3ccoc23)cc1	IL1B secr inh -92.8 (no result: Giardia killer)
COCCN(CC(=O)Nc1cccc(C)c1C)C(=O)C1(c2ccc(Cl)cc2)CCC1	TGFb SMAD3 inh inconclusive, IL1B secr inh -53.1
Cc1cc(N)n2ncc(-c3ccccc3)c2n1	none
COc1ccc(C(CNC(=O)c2cccc(S(=O)(=O)N3CCc4ccccc43)c2)N(C)C)cc1 (stereo not drawn)	IL1B secr inh -74.9
Nc1ncnc2c1nc(Cl)n2[C@@H]1O[C@H](CO)[C@@H](O)[C@@H]1O	TGFb SMAD3 inh inconclusive (no result: HT1080NT lethal, HT1080 IDH1KD tx, IL1B secr inh)
CC1CN(c2sc(S(C)(=O)=O)nc2S(=O)(=O)c2ccc(Cl)cc2)CC(C)O1 (stereo not drawn)	IL1B secr inh -64.3
CCc1ccc(N2CCn3c2nc2c3c(=O)n(Cc3cccc(C)c3)c(=O)n2C)cc1	none (no result: HT1080NT lethal, Giardia killer, HT1080 IDH1KD tx, IL1B secr inh)
CC(C)C(=O)N=C1NC(=O)CS1	none
COc1ccc(C)cc1NC(=O)CN1C(=O)COc2ccc(S(=O)(=O)N3CCCCCC3)cc21	TGFb SMAD3 inh inconclusive, IL1B secr inh -54
Cc1ccccc1CN1CCC(n2nccc2NC(=O)CCCc2ccccc2)CC1	HepG2 viability 17.8µM
O=C(N=NC(=O)c1ccc2c(O)n(C3CCCCC3)c(O)c2c1)c1cccnc1	none
NC(=S)N/N=C/c1ncc(C(F)(F)F)cc1Cl	TGFb SMAD3 inh 4.5µM, HT1080NT lethal 10µM, HT1080 IDH1KD tx 5.2µM, IL1B secr inh -103
COc1ccccc1C(CNC(=O)c1ccc(-c2ccccc2Cl)o1)N1CCCC1 (stereo not drawn)	TGFb SMAD3 inh inconclusive, HT1080NT lethal inconclusive, HT1080 IDH1KD tx 21µM, IL1B secr inh -57
COc1cccc(NC(=O)C(NCC2CCCCC2)c2ccccc2)c1 (stereo not drawn)	none
Cc1onc(-c2ccccc2)c1-c1ccnc(N)n1	none
COc1ccc(CNC(=O)/C=C/c2ccc(S(=O)(=O)N3CCOCC3)cc2)cc1	none
Cc1ccc(C)c(S(=O)(=O)N2CCN(C(=O)Cc3ccccc3)CC2)c1	none
CN1C2CCC1/C(=C\c1ccccc1F)C(=O)/C2=C/c1ccccc1F	HT1080NT lethal inconclusive, HT1080 IDH1KD tx 11.6µM, IL1B secr inh -100.8
NC(=O)CN1CCOCCOCCN(CC(N)=O)CCOCC1	none
COc1ccc(C(=O)CSc2nc(SC)ns2)cc1OC	none
CCc1ccccc1NC(=O)C(NS(=O)(=O)c1ccc2c(c1)CCC(=O)N2)c1ccccc1 (stereo not drawn)	none (no result: HT1080NT lethal, Giardia killer, HT1080 IDH1KD tx, IL1B secr inh)
CCCC1CCc2c(sc(NC(=O)OCC)c2C#N)C1 (stereo not drawn)	HT1080NT lethal inconclusive, HT1080 IDH1KD tx 18µM, IL1B secr inh inconclusive
COc1ccc(CC2=CC(=O)c3ccccc3C2=O)cc1	TGFb SMAD3 inh inconclusive, HT1080NT lethal inconclusive, HT1080 IDH1KD tx inconclusive, IL1B secr inh -98
